Most compounds without a hit are left out; they make up all but 6.5% or so of the library.
Vaccinia Venus: vaccinia inhibition (Venus reporter) | Vaccinia virus Venus reporter expression, fluorescence | Potency, µM (top dose mostly 36.5 µM), actives largely listed as inhibitors | 0.46% of 330,000 active | AID 720580; calls by dose curve; tested in A549 cells; note: nearly all actives have a fitted effect of over 30% in size
VACV mCherry inh: vaccinia inhibition (mCherry reporter); Vaccinia virus mCherry reporter infection, fluorescence; Potency, µM (titrated, usually from 36.5 µM), actives largely listed as inhibitors; 0.63% of 310,000 active; AID 720579; calls by dose curve; tested in A549 cells; note: nearly all actives have a fitted effect of over 35% in size
HCMV antiviral: inhibitors of human cytomegalovirus; AID 1259415; 4.5% of 410,000 active; HFF cells, HCMV-luciferase reporter, 72 h; stronger effect = lower value; activity change, negative = inhibition, % at 57.5 µM; in the data active = activity change below about -60%; inconclusive = no clear call, values can overlap the other calls; inactive = above about -39%
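Luciferase read-out from HCMV-luciferase-infected HFFs (MOI 1 PFU/cell) 72 h post infection at 37C; compounds added after 16 h cell attachment; activity normalized between buffer-only basal and Salinomycin (10uM) inhibitor controls.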
LASV entry inh: Lassa virus entry inhibition; Lassa virus pseudotype entry inhibition, cell reporter; Potency, µM (top dose mostly 37.9 µM), most hits filed as inhibitors; 1.2% of 300,000 active; AID 540256; calls by dose curve; tested in HEK293 cells; note: nearly all actives have a fitted effect of over 50% in size
FMDV inh: foot and mouth disease virus antiviral activity | FMDV antiviral cell-based qHTS | Potency, µM (series often up to 57.9 µM), usual class: inhibitors | 1.2% of 410,000 active | AID 1159524; calls by dose curve; tested in HEK293T cells; note: read-out not given here; nearly all actives have a fitted effect of over 45% in size
MARV entry inh: blocks Marburg virus binding to or entry into cells | Potency, µM (series often up to 37.8 µM), hits mostly inhibitors | 1.8% of 300,000 active | Marburg virus pseudotyped entry inhibition, cell reporter | AID 540276; calls by dose curve; tested in HEK293 cells
Each line names hits and unclear results; the compound was inactive in the other large screens.

CCC(=O)N1CCc2cc(Br)cc(S(=O)(=O)NCCc3ccccc3)c21	none
Cc1nn2cc(-c3cccc(Cl)c3)cnc2c1Cl	LASV entry inh inconclusive, MARV entry inh 4.5µM
CO[C@@]12[C@@H]3N[C@@H]3CN1C1=C(C(=O)C(N)=C(C)C1=O)[C@@H]2COC(N)=O	Vaccinia Venus 2.51µM, VACV mCherry inh 5.62µM, HCMV antiviral -96.6, LASV entry inh inconclusive, MARV entry inh inconclusive
COc1cccc(OCc2cc(C3Nc4ccccc4C(=O)N3Cc3ccccc3)ccc2OC)c1 (stereo not given)	none (no result: HCMV antiviral, LASV entry inh, FMDV inh, MARV entry inh)
O=C(O[C@H]1CC[C@@]23CCCN2C(=O)CCC[C@H]3C1)c1ccc(Br)cc1	none (no result: Vaccinia Venus, VACV mCherry inh, LASV entry inh, FMDV inh, MARV entry inh)
COc1ccc(C(=O)c2oc3ccccc3c2N)cc1	HCMV antiviral -67 (no result: Vaccinia Venus, VACV mCherry inh)
Cc1ccc([N+](=O)[O-])cc1	none (no result: LASV entry inh, MARV entry inh)
CCc1ccc(Sc2cc(C(=O)O)c3ccccc3n2)cc1	none (no result: MARV entry inh)
CC(C)OP(=O)(OC(C)C)C(Nc1ccc(C(=O)O)cc1)c1ccccc1 (stereo not given)	none (no result: Vaccinia Venus, VACV mCherry inh, LASV entry inh, MARV entry inh)
Oc1ccc(C[C@H]2CNC(=S)N2CC2CCCN2C[C@H](Cc2ccc(O)cc2)N2C[C@H](Cc3ccc(O)cc3)N(CC3CCCCCC3)C2=S)cc1 (stereo not given in full)	Vaccinia Venus inconclusive, VACV mCherry inh inconclusive, HCMV antiviral -67, FMDV inh inconclusive (no result: LASV entry inh, MARV entry inh)
O=C(c1cccs1)N1CCC(c2nc3c(nnn3Cc3ccccc3Cl)c(=O)[nH]2)CC1	LASV entry inh 7.94µM
CC1(C)NC(=O)N(C[C@@H](O)Cn2nnc3ccccc32)C1=O	none (no result: Vaccinia Venus, VACV mCherry inh, HCMV antiviral, LASV entry inh, FMDV inh)
Cc1nn(-c2ccccc2)c(Cl)c1/C=C(\C#N)C(=O)NC(C)C	HCMV antiviral inconclusive, FMDV inh 25µM
O=C(COC(=O)C1(c2ccc(Cl)cc2)CCCC1)NCc1ccco1	FMDV inh inconclusive
O=C(c1ccc2c3c(cccc13)CC2)C1CCCN(Cc2ccncc2)C1 (stereo not given)	HCMV antiviral -69, FMDV inh inconclusive (no result: Vaccinia Venus, VACV mCherry inh, LASV entry inh, MARV entry inh)
COc1ccc(OC)c(S(=O)(=O)NCc2ccc3c(c2)CCN3C(=O)c2cccc(C)c2)c1	HCMV antiviral -79.9, LASV entry inh inconclusive (no result: MARV entry inh)
CCc1noc(C)c1C(=O)Oc1ccc(N(C)S(=O)(=O)c2ccccc2)cc1	LASV entry inh inconclusive, FMDV inh 18µM, MARV entry inh inconclusive
Cc1[nH]c2ccc(C(=O)Nc3ccncc3)cc2c1C	HCMV antiviral -62.9 (no result: Vaccinia Venus, VACV mCherry inh, LASV entry inh, MARV entry inh)
C=CCn1cc(C(=O)NCc2ccc3c(c2)OCO3)c(=O)c2cc(S(=O)(=O)N(CC)CC)ccc21	LASV entry inh 0.708µM, MARV entry inh inconclusive
Cc1ccc(-n2nnnc2SCn2nnc3ccccc3c2=O)c(C)c1	HCMV antiviral -86, LASV entry inh inconclusive, FMDV inh inconclusive (no result: Vaccinia Venus, VACV mCherry inh)
Fc1ccc(Nc2ccnc(-c3ccc4c(c3)OCO4)n2)cc1	none (no result: Vaccinia Venus, VACV mCherry inh, HCMV antiviral, LASV entry inh, MARV entry inh)
COCOc1cc(OC)ccc1C(=O)C=Cc1ccc([N+](=O)[O-])cc1	LASV entry inh inconclusive (no result: Vaccinia Venus, VACV mCherry inh, HCMV antiviral, FMDV inh)
COC(=O)c1ccccc1NC(=O)CSc1nnnn1-c1ccc(C)cc1C	LASV entry inh inconclusive, FMDV inh 32µM
Cc1cccc(-n2ncc3c2CCCC3NC(=O)C2(C(N)=O)CC2)c1C (stereo not given)	VACV mCherry inh inconclusive, LASV entry inh inconclusive, FMDV inh inconclusive, MARV entry inh inconclusive
CCN(CC)C(=O)c1ccc2c3c(cccc13)C(=O)N(CCc1ccc(OC)c(OC)c1)C2=O	Vaccinia Venus inconclusive, VACV mCherry inh inconclusive, LASV entry inh inconclusive, FMDV inh 32µM, MARV entry inh inconclusive (no result: HCMV antiviral)
COc1cc(/C=C(\C#N)c2nc3ccccc3s2)cc([N+](=O)[O-])c1O	HCMV antiviral -62, MARV entry inh inconclusive
COc1cccc(N2CCN(c3ncnc4c3cnn4-c3ccc(C)cc3C)CC2)c1	Vaccinia Venus inconclusive, VACV mCherry inh 14µM, HCMV antiviral -97, FMDV inh 4µM (no result: LASV entry inh)
CCN1CCN(C(=O)c2cn(CCOC)c(=O)c3c2c2ccccc2n3C)CC1	none (no result: Vaccinia Venus, VACV mCherry inh)
COC(=O)[C@@H](NC(=O)c1cc(COc2cncc(Cl)c2)on1)c1ccccc1	none
COc1ccc(-c2nc(-c3ccccc3)oc2NC(C)c2ccccc2)cc1 (stereo not given)	LASV entry inh inconclusive (no result: Vaccinia Venus, VACV mCherry inh, HCMV antiviral, FMDV inh)
N#Cc1nc(-c2ccccc2)cc(-c2ccccc2)n1	none (no result: HCMV antiviral, LASV entry inh, FMDV inh, MARV entry inh)
CCOC(=O)c1c(NC(=O)CC(C)C)sc(C(C)=O)c1C	none (no result: Vaccinia Venus, VACV mCherry inh)
CCC(NC(=O)c1cc(COc2cncc(Cl)c2)on1)c1ccc(C)cc1 (stereo not given)	HCMV antiviral -99, MARV entry inh inconclusive
